Reference: PubChem BioAssay (NCATS)
Results filed as inconclusive are left out. Calls of active or inactive are those of the source. Unless noted, calls follow the shape of the dose curve; as a rule, active = well fitted curve in the direction sought with a large enough effect; inconclusive = small, poorly fitted or top-dose-only effect, or another doubt; inactive = no such curve, though single readings can be large; an effect the other way counts as inactive or inconclusive.

Assays:
[1] = Cell Viability - BJ (AID 421; calls by dose curve;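 also: potency is read from the fitted curve at half-maximal effect; cells exposed to compound for 40 hours at 37 °C before readout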); details: BJ fibroblast viability, qHTS
How it was run: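 Luminescent ATP signal (CellTiter-Glo, 20 min at room temperature) served as the read-out of viable BJ cells after 40 hours of compound treatment. Responses were scaled between DMSO and 100 uM tamoxifen, and AC50 values were obtained by Hill modeling.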

[2] = Cell Viability - Jurkat (AID 426;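 active = dose-dependent loss of cell ATP signal giving a full or clear fitted curve, ranked by lower potency value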;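 also: potency is read from the fitted curve at half-maximal effect; cells exposed to compound for 40 hours at 37 °C before ATP read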); details: qHTS
How it was run: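 Cytotoxicity was scored as loss of cellular ATP, measured by luciferase-based luminescence, in Jurkat clone E6-1 cells after 40 h compound treatment; tamoxifen and doxorubicin served as positive controls.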

[3] = Cell Viability - Hek293 (AID 427;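 active = compounds whose dose-response curve shows a full or clear partial loss of cell viability, called from curve shape rather than a numeric limit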;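 also: potency is read from the fitted curve at half-maximal effect; cells exposed to compound for 40 hours at 37 °C before reading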); details: qHTS
How it was run: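 Luminescent ATP read-out (CellTiter-Glo, 20 min RT) after 40 hr compound exposure at 37 °C in complete medium. Signal normalized to DMSO (basal) and 100 uM tamoxifen (100% inhibition); concentration-response fitted with the standard Hill equation to give AC50.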

[4] = Cell Viability - HepG2 (AID 433; calls by dose curve;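 also: potency is read from the fitted curve at half-maximal effect; potency for ATP loss meaning cytotoxicity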); details: qHTS
How it was run: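 ATP luminescence (CellTiter-Glo) after 40 h compound exposure, 37 °C, HepG2, 1500 cells/well, complete medium. Normalized: DMSO = basal, 100 uM tamoxifen = 100% inhibition. AC50 via standard Hill equation.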

[5] = Cell Viability - MRC5 (AID 434; calls by dose curve;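 also: potency is read from the fitted curve at half-maximal effect; cells exposed to compound for 40 hours at 37 °C; potency reflects cytotoxicity seen as loss of intracellular ATP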); details: MRC5 lung fibroblast viability, qHTS
How it was run: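 AC50 values come from Hill-equation fits of intracellular ATP loss, measured by CellTiter-Glo luminescence. Normal lung fibroblasts (MRC5) had 40 hr compound treatment at 37 C, normalized between DMSO and 100 uM tamoxifen.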

[6] = Cell Viability - SK-N-SH (AID 435; calls by dose curve; also: potency is read from the fitted curve at half-maximal effect); details: SK-N-SH neuroblastoma cell viability qHTS
How it was run: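 CellTiter-Glo ATP luminescence, 20 min RT read; cells pre-plated 5 hr, compound 40 hr at 37 °C, 1500 cells/well, complete medium. Normalized DMSO = 0, 100 uM tamoxifen = 100% inhibition; Hill-fit AC50.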

[7] = biological target: Mitogen-activated protein kinase 10 (Mus musculus) (UniProt Q61831); assay: JNK3 AlphaScreen Assay (AID 530; active = well fitted curve in either direction with a large enough effect, not every such curve was filed as active;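 also: kinase came from lysate of stimulated human HepG2 cells; signal reports phosphorylation of biotinylated GST-cJun 1-79 at Ser73 with 10 µM ATP; series mostly up to about 57 µM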)
How it was run: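 Kinase buffer: 20 mM Tris-HCl pH 7.6, 10 mM MgCl2, 1 mM DTT, 0.1 mM Na3VO4, 0.01% Tween-20; ATP 10 uM. Substrate biotin-GST-cJun(1-79), enzyme from activated HepG2 lysates. Detection by Ser73 phospho-antibody AlphaScreen.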

[8] = Cell Viability - N2a (AID 540); also: nearly all actives have a fitted effect of over 45% in size
How it was run: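 In this qHTS cytotoxicity screen, ATP-dependent luciferase luminescence reports viable N2a cells after a 40 hr compound exposure in complete culture medium. Potencies are AC50 values from standard Hill equation fits.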

[9] = Cell Viability - HUV-EC-C (AID 542); also: nearly all actives have a fitted effect of over 35% in size
How it was run: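 Concentration-dependent ATP loss in HUV-EC-C cells is the measure. Exposure lasts 40 hr at 37 °C; luminescence follows CellTiter-Glo addition, and Hill fits give AC50.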

[10] = Cell Viability - H-4-II-E (AID 543); also: nearly all actives have a fitted effect of over 35% in size
How it was run: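 AC50 from Hill-modelled qHTS concentration-response curves. H-4-II-E rat hepatoma cells in complete medium, 40 hr exposure at 37 °C, viability by CellTiter-Glo ATP luminescence.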

[11] = Cell Viability - SH-SY5Y (AID 544); also: nearly all actives have a fitted effect of over 55% in size
How it was run: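 Quantitative HTS in SH-SY5Y neuroblastoma cells, 40 hr treatment at 37 °C, ATP content by luciferase luminescence; AC50 from Hill fits.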

[12] = Cell Viability - Renal Proximal Tubule (AID 545); also: nearly all actives have a fitted effect of over 40% in size
How it was run: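 Rat kidney proximal tubule cells, freshly isolated; 1000 cells/well, 5 hr settle, compound 40 hr 37 °C. CellTiter-Glo 20 min RT, luminescence read. AC50 by standard Hill fit.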

[13] = Cell Viability - Mesenchymal (AID 546);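 also: cells exposed to compound for 40 hours before reading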
How it was run: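 CellTiter-Glo luminescence (intracellular ATP, 20 min room temperature) after 40 hr compound exposure at 37 °C of 1000 glomerulus-derived human kidney mesenchymal cells/well; AC50 values obtained by fitting qHTS concentration-response data to the Hill equation.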

[14] = Cellular Toxicity (caspase-3) HepG2 (AID 654);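 also: cells exposed to compound for 16 hours before reading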
How it was run: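 Concentration-response AC50 values reflect caspase-3/7 induction in HepG2 cells after 16 hours of compound exposure, quantified by luminescence from liberated aminoluciferin and referenced to 100 uM tamoxifen as full stimulation.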

[15] = Cellular Toxicity (caspase-3) Jurkat (AID 655);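 also: cells exposed to compound for 16 h at 37 °C before reading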
How it was run: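 Luminescent caspase-3/7 readout (aminoluciferin substrate cleavage) in human T-cell leukemia Jurkat cells after 16 hr compound exposure. Concentration-response normalized to DMSO and 100 uM tamoxifen; AC50 by standard Hill equation.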

[16] = Cellular Toxicity (caspase-3) HUV-EC-C (AID 656)
How it was run: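 Luminescent caspase-3/7 activation (aminoluciferin substrate cleavage) in HUV-EC-C cells after 16 hr compound exposure, 37°C. Signal normalized to DMSO basal and 100 uM tamoxifen as 100%; AC50 from concentration-response fitted with the Hill equation.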

[17] = Cellular Toxicity (caspase-3) SHSY5Y (AID 657)
How it was run: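 Luminescent caspase-3/7 readout (aminoluciferin release) in SH-SY5Y cells after 16 h compound exposure in complete medium. Activity scaled between DMSO basal and 10 uM staurosporine as 100%; concentration-response fitted to Hill equation for AC50.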

[18] = Cellular Toxicity (caspase-3) BJ (AID 658)
How it was run: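 Caspase-Glo 3/7 luminescence, read 1 hr after reagent at room temperature, in normal BJ fibroblasts exposed 16 hours at 37 °C. AC50 values from Hill-equation concentration-response, scaled between DMSO basal and 10 uM staurosporine as 100%.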

[19] = Cellular Toxicity (caspase-3) MRC-5 (AID 659)
How it was run: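 Luminescent Caspase-Glo 3/7 read-out (1 h, room temperature) after a 16 h, 37 °C compound exposure of MRC-5 lung fibroblasts at 1500 cells/well. Concentration-response AC50 from Hill equation; 0% DMSO, 100% 10 uM staurosporine.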

[20] = Cellular Toxicity (caspase-3) Mesangial (AID 660);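 also: combined caspase 3 and 7 activity read by Caspase-Glo luminescence; cells exposed to compound for 16 h before the caspase read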
How it was run: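 AC50 values come from Hill-equation fits of caspase 3/7 activation, measured as Caspase-Glo luminescence in human glomerular mesangial cells exposed to compound for 16 h at 37 °C; 100% set by 100 uM tamoxifen.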

[21] = Cellular Toxicity (caspase-3) SK-N-SH (AID 661)
How it was run: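 Apoptosis readout in SK-N-SH neuroblastoma: Caspase-Glo 3/7 luminescence following 16 hr treatment in complete culture medium. Normalization used DMSO and 10 uM staurosporine controls.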

[22] = Cellular Toxicity (caspase-3) H-4-II-E (AID 663);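 also: cells exposed to compound for 16 hr before readout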
How it was run: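 Caspase 3/7 activation measured by luminescent aminoluciferin substrate cleavage after 16 hr compound treatment of H-4-II-E cells in complete medium. Increase normalized between DMSO (basal) and 100 uM tamoxifen (100%); Hill-equation AC50 from concentration-response.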

[23] = Cellular Toxicity (caspase-3) Hek293 (AID 664);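 also: cells exposed to compound for 16 h at 37 °C before readout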
How it was run: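 Apoptosis readout: Caspase-Glo 3/7 signal in human HEK293 cells following 16-hour compound incubation. Responses scaled between DMSO baseline and 100 uM tamoxifen.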

[24] = Cellular Toxicity (caspase-3) N2a (AID 665);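 also: compound exposure lasted 16 h at 37 °C before readout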
How it was run: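 Concentration-response qHTS: compound-induced caspase-3/7 luminescence in N2a cells (16 h, 37 °C), relative to DMSO and 10 uM staurosporine controls; AC50 obtained using the standard Hill equation.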

[25] = Cellular Toxicity (caspase-3) NIH 3T3 (AID 666)
How it was run: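 Activity: caspase-3/7 induction, NIH 3T3 cells, 16 hr treatment at 37°C, luminescent Caspase-Glo detection; AC50 via Hill equation.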

[26] = Cellular Toxicity (caspase-3) Renal Proximal Tubule (AID 667);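 also: cells exposed to compound for 16 hours at 37 °C before detection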
How it was run: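 Luminescent caspase 3/7 signal from peptide-aminoluciferin cleavage measures apoptosis in freshly isolated rat kidney proximal tubule cells after 16 h compound exposure. Concentration-response data are normalized to DMSO and 10 uM staurosporine, and AC50 values come from Hill equation fits.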

[27] = biological target: Cytochrome P450 3A4 (Homo sapiens) (UniProt P08684); assay: qHTS Assay for Inhibitors and Substrates of Cytochrome P450 3A4 (AID 884); also: series mostly up to about 57 µM; nearly all actives have a fitted effect of over 50% in size
How it was run: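 Luminescent readout of luciferin produced by CYP3A4 (20 nM) dealkylation of Luciferin-PPXE, 25 uM (its KM). NADPH-driven reaction ran 60 min at RT after 10 min compound preincubation; data scaled to 57 uM ketoconazole as 100% inhibition.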

[28] = Cell Viability - LYMP2-001 (AID 921); also: series mostly up to about 92 µM; nearly all actives have a fitted effect of over 70% in size
How it was run: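 CellTiter-Glo luminescence (intracellular ATP) after 24 hr compound exposure at 37 C, 2500 lymphoblastoid cells/well in complete medium. AC50 fitted with standard Hill equation; tetraoctylammonium bromide positive control.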

[29] = MultiTox-Fluor Cytotoxicity Assay - LYMP1-001 - Dead Cells (AID 946)
How it was run: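 AC50 from Hill fit of concentration-response; data normalized to DMSO (basal) and 15 uM tetraoctylammonium bromide (100%). LYMP1-001 lymphoblastoid cells, 2500/well, 16 hr compound at 37 C; dead-cell protease fluorescence, Ex/Em 485/520.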

[30] = MultiTox-Fluor Cytotoxicity Assay - LYMP1-001 - Live Cells (AID 947)
[31] = Cell Viability - LYMP1-002 - Assay at 16 hr (AID 948)
How it was run: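 LYMP1-002 human lymphoblastoid cells, 2500/well; 5 hr 37 C; cpd 16 hr 37 C; CellTiter-Glo 30 min RT; luminescence (ATP). Concentration-response, Hill-fit AC50. Pos ctrl tetraoctylammonium bromide.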

[32] = MultiTox-Fluor Cytotoxicity Assay - LYMP1-002 - Live Cells (AID 955)
How it was run: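 In this qHTS viability format, lymphoblastoid cells (LYMP1-002, human) received compound for 16 hr at 37 C. Fluorogenic GF-AFC cleavage by viable cells was detected at 405/510 nm after 1 h at room temperature.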

[33] = MultiTox-Fluor Cytotoxicity Assay - LYMP1-002 - Dead Cells (AID 960); also: nearly all actives have a fitted effect of over 60% in size
How it was run: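 Concentration-dependent increases in membrane-leaked protease activity are quantified in LYMP1-002 cells after 16 hr treatment; values are normalized against DMSO and tetraoctylammonium bromide (15 uM) controls and AC50 derived by Hill modeling.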

[34] = MultiTox-Fluor Cytotoxicity Assay - LYMP1-003 - Dead Cells (AID 961); also: nearly all actives have a fitted effect of over 70% in size
How it was run: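 Human lymphoblastoid LYMP1-003 cells (2500/well) were treated with compounds for 16 hr at 37 C in complete medium. Dead-cell protease release was read by bis-AAF-R110 fluorescence (Ex/Em 485/520). AC50 came from Hill fits, normalized to DMSO and 15 uM tetraoctylammonium bromide.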

[35] = MultiTox-Fluor Cytotoxicity Assay - LYMP1-003 - Live Cells (AID 962);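 also: cytotoxic hits lower the live-cell protease signal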
How it was run: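 Human lymphoblastoid line LYMP1-003 in complete culture medium, treated 16 hr with titrated compounds. Viable cells quantified via cell-permeant GF-AFC substrate fluorescence; AC50 derived by Hill fitting.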

[36] = Cell Viability - LYMP1-003 - Assay at 24 hr (AID 963)
How it was run: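 The lymphoblastoid line was treated with titrated compounds for 24 hours, and viable cell number estimated from luciferase-based ATP luminescence.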

[37] = Cell Viability - LYMP1-003 - Assay at 40 hr (AID 964); also: series mostly up to about 92 µM; nearly all actives have a fitted effect of over 60% in size
How it was run: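 Acute toxicity is scored as a concentration-dependent loss of intracellular ATP in LYMP1-003 cells (2500/well, complete medium) after 40 hr at 37 C, measured by CellTiter-Glo luminescence; AC50 values derive from standard Hill modelling.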

[38] = Cell Viability - LYMP2-003 (AID 965);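 also: cells exposed to compounds for 24 h before reading; nearly all actives have a fitted effect of over 50% in size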
How it was run: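 CellTiter-Glo luminescence (cellular ATP) after 24 h compound exposure at 37 C in complete medium; 2500 cells/well, 5 h settling beforehand. Concentration-response fitted to standard Hill equation for AC50. Tetraoctylammonium bromide served as positive control.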

Measured: Potency

Cytochrome P450 3A4 (Homo sapiens), sequence (P08684 whole entry, looked up): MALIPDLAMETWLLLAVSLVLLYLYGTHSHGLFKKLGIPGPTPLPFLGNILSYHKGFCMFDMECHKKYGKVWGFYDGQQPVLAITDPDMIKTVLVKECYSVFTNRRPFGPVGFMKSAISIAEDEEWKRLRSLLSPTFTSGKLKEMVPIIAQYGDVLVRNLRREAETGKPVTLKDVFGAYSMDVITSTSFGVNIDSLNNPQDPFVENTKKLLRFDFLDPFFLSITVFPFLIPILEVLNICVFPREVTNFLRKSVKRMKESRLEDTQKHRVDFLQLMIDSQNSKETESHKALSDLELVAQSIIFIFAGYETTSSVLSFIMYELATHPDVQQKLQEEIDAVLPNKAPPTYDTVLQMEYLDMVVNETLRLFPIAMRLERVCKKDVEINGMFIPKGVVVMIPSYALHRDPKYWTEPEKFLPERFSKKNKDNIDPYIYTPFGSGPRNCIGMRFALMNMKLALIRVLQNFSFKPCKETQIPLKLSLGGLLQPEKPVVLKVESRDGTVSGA

C[C@@H]1[C@H](O)[C@@H](C)/C=C/C=C/C=C/C=C/C=C/C=C/C=C/[C@H](O[C@@H]2O[C@H](C)[C@@H](O)[C@H](N)[C@@H]2O)C[C@@H]2O[C@](O)(C[C@@H](O)C[C@@H](O)[C@H](O)CC[C@@H](O)C[C@@H](O)CC(=O)O[C@H]1C)C[C@H](O)[C@H]2C(=O)O
inactive: [1] > 92 µM | [2] > 92 µM | [3] > 92 µM | [4] > 92 µM | [5] > 92 µM | [6] > 92 µM | [7] | [8] | [9] | [10] | [11] | [12] | [13] | [14] | [15] | [16] | [17] | [18] | [19] | [20] | [21] | [22] | [23] | [24] | [25] | [26] | [27] | [28] | [29] | [30] | [31] | [32] | [33] | [34] | [35] | [36] | [37] | [38]
